Source: PubChem BioAssay
The source made the active and inactive calls.

Experiments:
[1] = binders of probe aFSTL3 on microarray, primary screen, stem cell growth factor project, biochemical, small-molecule microarray, fluorescence 635/667 (AID 1064); details: higher = more signal;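 also: measures binding of the biotinylated anti-FSTL3 antibody to printed compounds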
[2] = binders from COS7 lysate, DM2A8 probe, primary screen, torsin A project, cell lysate, small-molecule microarray, fluorescence 635/667 (AID 1065); details: higher = more signal, COS7 lysate expressing mutant human TOR1A
[3] = binders of probe aFGF2 on microarray, primary screen, stem cell growth factor project, biochemical, small-molecule microarray, fluorescence 635/667 (AID 1067); details: higher = more signal;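 also: measures binding of biotinylated aFGF2 protein to printed compounds on slides; z-score merges feature fluorescence and signal-to-noise across triplicate slides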
[4] = binders of probe aFGF10 on microarray, primary screen, stem cell growth factor project, biochemical, small-molecule microarray, fluorescence 635/667 (AID 1071); details: higher = more signal;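 also: score merges 667 nm spot intensity and signal to noise from triplicate slides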
[5] = molecular target: Neurogenic locus notch homolog protein 2 (Homo sapiens) (UniProt Q04721); experiment: Notch2 binders on small-molecule microarrays, primary screen, biochemical, small-molecule microarray, 635 nm fluorescence, stem cell growth factors (AID 1073); details: Notch2 binding, higher = more signal
[6] = molecular target: Pro-neuregulin-1, membrane-bound isoform (Homo sapiens) (UniProt Q02297); experiment: NRG1 binders on small-molecule microarrays, primary screen, psychiatric disease protein project, biochemical, small-molecule microarray, fluorescence 635/667 (AID 1075); details: NRG1 binding, 635 nm fluorescence, higher = more signal;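 also: score combines 667 nm spot fluorescence with signal to noise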
Sequence of Pro-neuregulin-1, membrane-bound isoform (Homo sapiens) (Q02297 whole entry, looked up, the tested form may be a part, canonical isoform): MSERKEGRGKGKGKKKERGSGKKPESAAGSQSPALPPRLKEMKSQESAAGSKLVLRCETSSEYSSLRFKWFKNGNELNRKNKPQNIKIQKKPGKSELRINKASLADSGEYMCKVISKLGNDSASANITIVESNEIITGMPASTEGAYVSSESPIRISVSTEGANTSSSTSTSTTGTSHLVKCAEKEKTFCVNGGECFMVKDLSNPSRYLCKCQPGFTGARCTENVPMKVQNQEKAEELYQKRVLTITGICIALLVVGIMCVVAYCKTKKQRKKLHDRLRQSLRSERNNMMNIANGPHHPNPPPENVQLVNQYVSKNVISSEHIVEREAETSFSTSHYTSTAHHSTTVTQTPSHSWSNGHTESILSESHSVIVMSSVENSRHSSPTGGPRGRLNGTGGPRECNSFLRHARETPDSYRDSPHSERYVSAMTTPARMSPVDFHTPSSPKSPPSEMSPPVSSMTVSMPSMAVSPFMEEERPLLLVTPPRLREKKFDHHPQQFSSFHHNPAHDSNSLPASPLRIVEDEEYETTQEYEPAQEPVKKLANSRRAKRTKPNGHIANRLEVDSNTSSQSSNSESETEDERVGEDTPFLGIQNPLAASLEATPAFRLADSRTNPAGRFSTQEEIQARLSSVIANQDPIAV

[7] = system: Neuregulin-1 EGF-like domain; experiment: binders of neuregulin-1 EGF-like domain, primary screen, biochemical, small-molecule microarray, 635 nm fluorescence (AID 1081); details: small-molecule microarray binding, higher = more signal;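 also: binding of the protein to compounds printed on small-molecule microarray slides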
[8] = FRG1 promoter luciferase signal modulators, primary screen, FRG1 inhibition for FSHD, cell-based, C2C12 myotubes, firefly/Renilla luciferase, luminescence (AID 1084); details: higher = more signal, called active from +8 up or from −8 down
[9] = binders of probe aFST on microarray, primary screen, stem cell growth factor project, biochemical, small-molecule microarray, fluorescence 635/667 (AID 1086); details: higher = more signal;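 also: score merges 667 nm fluorescence with signal-to-noise of each printed compound spot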
[10] = binders of probe aHhip on microarray, primary screen, stem cell growth factor project, biochemical, small-molecule microarray, fluorescence 635/667 (AID 1087); details: higher = more signal;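 also: score merges spot fluorescence at 667nm with spot signal to noise ratio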
[11] = system: PRMT1 (protein arginine N-methyltransferase 1); experiment: PRMT1 binders on small-molecule microarrays, primary screen, biochemical, small-molecule microarray, 635 nm fluorescence (AID 1088); details: small-molecule microarray binding, higher = more signal;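 also: binding of Prmt1 protein to compounds spotted on small-molecule microarray slides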
[12] = yeast growth modulation, basal conditions, primary screen, YJM789 clinical isolate, OD600, 24 h (AID 1089);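 also: growth of clinical yeast isolate S. cerevisiae YJM 789 seeded 1000 cells per well; test concentration not given here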; details: S. cerevisiae YJM789 growth, higher = more signal, called active from +8 up or from −8 down
[13] = fission yeast growth modulation, primary screen, strain 972, OD600, 24 h, no modulator (AID 1090);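 also: basal condition with compound alone and no growth modifier present; test concentration not given here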; details: S. pombe 972 growth, higher = more signal, called active from +8 up or from −8 down
[14] = S. cerevisiae growth modulation with rapamycin, primary screen, strain BY4716, OD600, 96 h (AID 1091); details: higher = more signal, called active from +8 up or from −8 down; also: test concentration not given here
[15] = molecular target: Torsin-1A-interacting protein 2 (Homo sapiens) (UniProt Q8NFQ8); experiment: LULL1 binders on small-molecule microarray, primary screen, cell lysate, human LULL1 lysate, 635/667 nm fluorescence (AID 1092); details: hLULL1 lysate binding, 635 nm fluorescence, higher = more signal;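 also: probe is lysate of COS7 cells overexpressing human LULL1; score merges per-feature 667 nm fluorescence with signal-to-noise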
Sequence of Torsin-1A-interacting protein 2 (Homo sapiens) (Q8NFQ8 whole entry, looked up): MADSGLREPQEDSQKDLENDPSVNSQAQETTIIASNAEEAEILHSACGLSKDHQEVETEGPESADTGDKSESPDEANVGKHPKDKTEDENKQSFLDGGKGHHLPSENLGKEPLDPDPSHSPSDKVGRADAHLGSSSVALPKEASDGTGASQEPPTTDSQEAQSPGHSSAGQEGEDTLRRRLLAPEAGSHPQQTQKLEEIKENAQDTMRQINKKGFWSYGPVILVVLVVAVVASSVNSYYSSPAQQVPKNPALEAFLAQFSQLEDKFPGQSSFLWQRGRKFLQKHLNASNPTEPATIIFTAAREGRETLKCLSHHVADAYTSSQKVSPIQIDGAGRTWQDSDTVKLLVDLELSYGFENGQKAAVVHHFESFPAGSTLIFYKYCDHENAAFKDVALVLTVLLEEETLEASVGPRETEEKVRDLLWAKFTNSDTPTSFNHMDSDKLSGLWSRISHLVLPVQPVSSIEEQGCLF

[16] = E. coli growth modulation, two-sided OD650, primary screen, E. coli filamentation project, strain DRC41, 24 h (AID 1093); details: OD650, 24 h, higher = more signal, called active from +8 up or from −8 down;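 also: MC1000 strain lacking acrAB efflux and sulA so SOS filamentation is blocked; test concentration not given here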
[17] = small-molecule microarray binders of probe aLefty2, primary screen, biochemical, biotinylated probe, 635/667 nm fluorescence (AID 1094); details: higher = more signal;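 also: score merges spot fluorescence near 667 nm with spot signal-to-noise ratio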
[18] = system: Noggin (protein binding on small-molecule microarray); experiment: Noggin binders on small-molecule microarray, primary screen, biochemical, 635/667 nm fluorescence (AID 1095); details: 635 nm fluorescence, higher = more signal;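 also: score merges 667 nm feature fluorescence with signal to noise over triplicate slides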
[19] = molecular target: Neurogenic locus notch homolog protein 3 (Homo sapiens) (UniProt Q9UM47); experiment: NOTCH3 binders on small-molecule microarray, primary screen, biochemical, 635/667 nm fluorescence (AID 1096); details: NOTCH3 binding, 635 nm fluorescence, higher = more signal
Sequence of Neurogenic locus notch homolog protein 3 (Homo sapiens) (Q9UM47 whole entry, looked up): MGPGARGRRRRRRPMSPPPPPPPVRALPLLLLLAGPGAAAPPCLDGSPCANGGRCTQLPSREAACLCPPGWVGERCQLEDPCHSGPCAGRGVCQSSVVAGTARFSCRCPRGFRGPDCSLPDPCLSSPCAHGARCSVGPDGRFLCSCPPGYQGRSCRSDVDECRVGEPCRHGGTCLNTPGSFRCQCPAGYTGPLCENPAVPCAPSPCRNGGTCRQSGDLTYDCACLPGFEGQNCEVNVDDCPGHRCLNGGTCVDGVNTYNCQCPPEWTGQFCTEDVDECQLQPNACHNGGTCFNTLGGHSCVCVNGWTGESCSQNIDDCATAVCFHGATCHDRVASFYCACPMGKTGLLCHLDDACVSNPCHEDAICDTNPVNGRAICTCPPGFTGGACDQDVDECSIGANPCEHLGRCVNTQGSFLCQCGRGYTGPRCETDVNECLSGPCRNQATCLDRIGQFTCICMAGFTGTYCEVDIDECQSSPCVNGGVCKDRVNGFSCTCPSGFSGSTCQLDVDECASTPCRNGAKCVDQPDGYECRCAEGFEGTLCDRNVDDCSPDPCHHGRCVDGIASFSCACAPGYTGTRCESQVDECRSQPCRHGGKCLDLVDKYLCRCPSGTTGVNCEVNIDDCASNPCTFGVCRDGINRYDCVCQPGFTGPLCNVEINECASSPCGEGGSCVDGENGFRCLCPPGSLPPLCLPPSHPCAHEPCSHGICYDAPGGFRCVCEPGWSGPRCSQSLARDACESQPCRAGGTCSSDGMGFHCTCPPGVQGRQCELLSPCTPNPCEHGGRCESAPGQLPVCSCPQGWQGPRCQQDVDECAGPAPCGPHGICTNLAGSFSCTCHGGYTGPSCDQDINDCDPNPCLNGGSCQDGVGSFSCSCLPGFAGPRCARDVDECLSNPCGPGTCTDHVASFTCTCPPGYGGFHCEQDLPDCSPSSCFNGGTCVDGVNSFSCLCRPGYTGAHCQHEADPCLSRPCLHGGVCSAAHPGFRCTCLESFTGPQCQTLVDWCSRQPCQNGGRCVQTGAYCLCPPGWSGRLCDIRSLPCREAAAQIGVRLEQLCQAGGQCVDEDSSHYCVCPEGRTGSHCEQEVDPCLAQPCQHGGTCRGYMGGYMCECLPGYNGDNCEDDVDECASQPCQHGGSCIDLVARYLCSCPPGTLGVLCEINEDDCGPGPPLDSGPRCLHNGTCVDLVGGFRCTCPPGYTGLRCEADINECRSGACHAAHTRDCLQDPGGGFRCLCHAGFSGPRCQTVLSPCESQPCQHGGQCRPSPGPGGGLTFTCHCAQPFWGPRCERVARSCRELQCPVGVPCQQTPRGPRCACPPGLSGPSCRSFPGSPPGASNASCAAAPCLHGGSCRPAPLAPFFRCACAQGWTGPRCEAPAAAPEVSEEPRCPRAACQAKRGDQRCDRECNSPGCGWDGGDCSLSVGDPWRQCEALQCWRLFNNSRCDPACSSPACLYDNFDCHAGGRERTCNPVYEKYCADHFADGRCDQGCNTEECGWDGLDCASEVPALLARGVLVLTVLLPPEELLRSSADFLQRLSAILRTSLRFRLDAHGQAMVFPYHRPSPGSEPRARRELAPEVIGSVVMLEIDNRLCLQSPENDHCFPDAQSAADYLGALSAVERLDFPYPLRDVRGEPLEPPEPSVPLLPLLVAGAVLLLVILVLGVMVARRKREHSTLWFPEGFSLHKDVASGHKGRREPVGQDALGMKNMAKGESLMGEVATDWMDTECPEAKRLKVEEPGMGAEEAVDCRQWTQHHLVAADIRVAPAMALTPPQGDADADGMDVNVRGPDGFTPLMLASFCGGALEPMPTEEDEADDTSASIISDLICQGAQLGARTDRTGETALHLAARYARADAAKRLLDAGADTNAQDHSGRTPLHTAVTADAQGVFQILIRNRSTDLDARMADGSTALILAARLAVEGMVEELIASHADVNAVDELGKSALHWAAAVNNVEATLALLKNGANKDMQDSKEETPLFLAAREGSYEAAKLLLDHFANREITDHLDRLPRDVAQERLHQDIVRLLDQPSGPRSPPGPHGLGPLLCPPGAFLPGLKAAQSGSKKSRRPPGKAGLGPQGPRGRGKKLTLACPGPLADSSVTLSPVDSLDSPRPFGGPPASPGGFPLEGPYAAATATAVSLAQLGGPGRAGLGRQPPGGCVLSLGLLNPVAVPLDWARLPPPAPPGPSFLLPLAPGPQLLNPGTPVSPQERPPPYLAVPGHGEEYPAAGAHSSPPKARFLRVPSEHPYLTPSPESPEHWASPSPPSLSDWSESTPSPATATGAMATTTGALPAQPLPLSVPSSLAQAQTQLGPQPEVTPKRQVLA

[20] = small-molecule microarray binders of probe aEGFR, primary screen, biochemical, biotinylated probe, 635/667 nm fluorescence (AID 1097); details: higher = more signal;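 also: probe is a biotinylated anti-EGFR antibody binding compounds printed on slides; score combines fluorescence near 667 nm and signal to noise of each spot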

| Structure (SMILES) | composite z-score [1] | composite z-score [2] | composite z-score [3] | composite z-score [4] | composite z-score [5] | composite z-score [6] | composite z-score [7] | z-score [8] | composite z-score [9] | composite z-score [10] | composite z-score [11] | z-score [12] | z-score [13] | z-score [14] | composite z-score [15] | z-score [16] | composite z-score [17] | composite z-score [18] | composite z-score [19] | composite z-score [20] |
| --- | --- | --- | --- | --- | --- | --- | --- | --- | --- | --- | --- | --- | --- | --- | --- | --- | --- | --- | --- | --- |
| O=C(O)[C@H](Cc1ccccc1)n1cc(-c2ccccn2)nn1 | -0.158 | -0.258 | -0.149 | 0.306 | 0.377 | 0.286 | 1.07 | 1.24 (inactive) | 0.321 | -0.0672 | 0.427 | 0.445 (inactive) | 1.25 (inactive) | -0.609 (inactive) | 0.524 | -0.631 (inactive) | -0.103 | 0.665 | 0.596 | -0.042 |
| CC=CC(O)C1C=CC2C(=O)N(c3ccccc3)C(=O)C2N1Nc1ccc([N+](=O)[O-])cc1 (stereo not given) | -0.241 | 0.0149 | -0.0534 | 0.407 | 0.998 | 1.69 | 0.981 | 0.515 (inactive) | 0.126 | -0.0003 | 0.725 | -0.0987 (inactive) | 1.17 (inactive) | 1.44 (inactive) | 2.65 | -0.699 (inactive) | -0.0931 | 0.257 | 0.512 | 0.0007 |
| CN(C)CCCN1C(=O)[C@@]2(c3ccc([N+](=O)[O-])cc3)CC(=O)N(CC34CC5CC(CC(C5)C3)C4)[C@@H]2c2ccc(CO)cc21 | -0.106 | -0.429 | -0.0276 | 0.0318 | -0.346 | 0.742 | 0.72 | 0.0832 (inactive) | 0.0267 | 0.0024 | 1.54 | 0.296 (inactive) | -0.505 (inactive) | -1.06 (inactive) | 3.29 | 0.304 (inactive) | -0.116 | -0.378 | 0.214 | -0.12 |
| CC(C)(C)OC(=O)CC[C@]1(C(=O)NCCN2CCOCC2)N=C(c2ccc(OCCCO)cc2)O[C@H]1c1ccccc1 | 0.445 | -1.1 | -0.0939 | -0.109 | -0.313 | 1.66 | 1.09 | 0.273 (inactive) | 0.285 | -0.0618 | 1.55 | 0.681 (inactive) | 0.0586 (inactive) | -0.23 (inactive) | 3.23 | 0.437 (inactive) | -0.007 | -0.316 | -0.532 | 0.34 |
| NCCCCCNC(=O)[C@@H]1C[C@@H]2C(=O)N[C@@H](CCCCN)C(=O)N2[C@@H]1c1cccc(OCCO)c1 | 0.0523 | 0.329 | -0.0037 | -0.202 | -0.254 | 2.11 | 0.969 | -0.697 (inactive) | -0.413 | 0.0497 | 0.61 | 0.656 (inactive) | 0.212 (inactive) | -0.0182 (inactive) | 0.557 | 0.767 (inactive) | 0.119 | 0.878 | 0.702 | -0.0306 |
| C[C@]12C(=O)N(CCCCCCO)[C@@H]3C(=O)N(c4ccc(Cl)cc4)CC=CC31O[C@@H]1/C=C\CCCOC(=O)C12 (stereo not given in full) | 0.299 | -0.268 | -0.121 | -0.387 | -1.02 | 0.0955 | 1.2 | -0.621 (inactive) | -0.21 | -0.132 | 0.807 | -2.23 (inactive) | -1.63 (inactive) | -0.695 (inactive) | 3.27 | 1.19 (inactive) | -0.0665 | -0.463 | -0.353 | -0.194 |
| CCOC(=O)C1=CC[C@@H](c2ccc([N+](=O)[O-])cc2)N(S(=O)(=O)c2ccc(C)cc2)[C@H]1c1ccccc1 | -0.298 | 0.491 | 0.052 | 0.628 | 1.55 | 0.525 | 1.4 | -2.02 (inactive) | 0.858 | 0.0695 | 1.54 | 0.792 (inactive) | 1.45 (inactive) | 3.16 (inactive) | 2.98 | 0.413 (inactive) | 0.0511 | 1.02 | 1.14 | 0.202 |
| COc1ccc([Si](C)(C)[C@@H]2[C@@H](CCO)O[C@]3(C(=O)N(Cc4cccc(N5C(=O)c6ccccc6Oc6ccccc65)c4)c4ccccc43)[C@H]2C)cc1 | 0.393 | 0.123 | -0.134 | -0.173 | -0.571 | 0.536 | 0.602 | 0.133 (inactive) | 0.0472 | -0.134 | 1.17 | 2.79 (inactive) | -0.483 (inactive) | 36.9 (active) | 1.46 | 1.21 (inactive) | -0.0666 | -0.224 | 0.0578 | -0.281 |
| O=C1c2ccccc2[C@](Cc2ccccc2I)(C(=O)NCCN2CCOCC2)[C@H](c2ccc(CO)cc2)N1Cc1ccccc1 | -0.0634 | 0.783 | -0.0356 | 0.699 | 1.33 | 1.1 | 1.33 | -3.84 (inactive) | 0.983 | 0.519 | 1.52 | 0.189 (inactive) | 0.0239 (inactive) | -0.477 (inactive) | 2.8 | 0.47 (inactive) | 0.182 | 0.406 | 1.08 | 0.225 |
| COCCOC(=O)N1C(=O)[C@@]2(c3ccccc31)[C@H](C(=O)N1CCN(c3ncccn3)CC1)[C@H]1C(=O)O[C@H](c3ccccc3)[C@H](c3ccccc3)N1[C@@H]2c1ccc(OCCO)cc1 | 0.213 | 0.295 | 0.0043 | 1.13 | 1.29 | 1.2 | 1.28 | 0.795 (inactive) | 0.593 | 0.388 | 1.56 | 2.53 (inactive) | 1.1 (inactive) | 5.84 (inactive) | 2.56 | 1.75 (inactive) | 0.309 | 0.57 | 0.817 | 0.325 |
